Here are results for 19 compounds from PubChem BioAssay (EPA / NIEHS).

Broadly, the AC50 is the concentration at which the activity in the assay is half-maximal.

Inconclusive results are not listed. A structure can be active in one record and inactive in another. The source made the active and inactive calls. The calls were made as follows, unless noted: active = hit-call score of the fitted dose curve at least 0.9, where 1 is the maximum; inconclusive = response in the unintended direction; inactive = score below 0.9.

Experiment [1] deals with human Adenosine Transporter (Adot), SLC29A1 (gene 2030) (UniProt Q99808). The experiment can be described thus: NVS_TR_hAdoT: NovaScreen (NVS) Transporter Assay for human Adenosine Transporter (Adot) (AID 2283368). Put shortly:
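U937-derived membranes, cell-free radioligand binding, filter scintillation 1 h after dosing. 25 uM duplicate screen; hits (e.g. 30% inhibition) run in concentration-response up to 50 uM; loss of signal versus DMSO.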

Experiment [2] addresses Glucocorticoid receptor (Homo sapiens) (UniProt P04150). The experiment can be described thus: NVS_NR_hGR: NovaScreen (NVS) Nuclear Receptor Binding Assay for human Glucocorticoid Receptor (GR) (AID 2283363).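 As to AC50: activity is loss of specific radioligand binding signal relative to DMSO.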 The procedure, abridged:
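Cell-free radioligand binding with extracted receptor protein, read by filter-based scintillation counting 16 hours after dosing. Loss of specific signal versus DMSO baseline was scored. Primary screen ran in duplicate at 25 uM; actives were followed up in concentration series.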

Experiment [3] has as its target rat Androgen Receptor (AR), Ar (gene 24208) (UniProt P15207). The experiment can be described thus: NVS_NR_rAR: NovaScreen (NVS) Nuclear Receptor Binding Assay for rat Androgen Receptor (AR) (AID 2283366). The procedure, abridged:
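Cell-free radioligand binding on extracts of prostate from testosterone-pretreated rats, read by filter-based scintillation counting 18 h after dosing. Loss of bound signal fitted positively versus DMSO; primary screen in duplicate at 25 uM, actives followed up in concentration series.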

Experiment [4] deals with guinea pig Dopamine Transporter (DAT), gene 100714898. The experiment can be described thus: NVS_TR_gDAT: NovaScreen (NVS) Transporter Assay for guinea pig Dopamine Transporter (DAT) (AID 2283369).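 Also: active compounds lower bound radioligand signal relative to DMSO.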 The procedure, abridged:
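Guinea pig striatal membranes; radioligand displacement measured by filter-based scintillation counting 2 h after dosing. Initial duplicate screen at 25 uM, then concentration-response up to 50 uM for hits; loss of signal versus DMSO baseline.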

The subject of experiment [5] is rat Norepinephrine Transporter (NET), gene 83511. Kind of experiment: NVS_TR_rNET: NovaScreen (NVS) Transporter Assay for rat Norepinephrine Transporter (NET) (AID 2283373). The procedure, abridged: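 Rat forebrain membranes; radioligand binding measured by filter-based scintillation counting 1 hour after dosing. Loss of specific binding versus DMSO baseline scored; primary screen in duplicate at 25 uM, actives followed up in concentration series.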

The target of experiment [6] is human Dopamine Transporter (DAT), SLC6A3 (gene 6531) (UniProt Q01959). Kind of experiment: NVS_TR_hDAT: NovaScreen (NVS) Transporter Assay for human Dopamine Transporter (DAT) (AID 2283374).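 Also: activity means loss of bound radioligand signal relative to DMSO.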 The procedure, abridged:
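Cell-free radioligand binding to extracted human DAT protein, read 1 h after dosing by filter-based scintillation counting. Loss of specific binding scored against DMSO baseline; primary screen in duplicate at 25 uM, actives then run in concentration series.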

For experiment [7], the target named is human Norepinephrine Transporter (NET), SLC6A2 (gene 6530) (UniProt P23975). Kind of experiment: NVS_TR_hNET: NovaScreen (NVS) Transporter Assay for human Norepinephrine Transporter (NET) (AID 2283377).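 Also: cell-free membrane protein extracted from CHO cells expressing human NET.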 Put shortly:
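Radioligand binding to human NET in cell-free CHO-derived protein preparations, read by filter-based scintillation counting 1 hour after dosing. Loss of signal versus DMSO baseline indicated displacement; primary screening in duplicate at 25 uM, actives then titrated.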

Experiment [8] addresses Estrogen receptor (Homo sapiens) (UniProt P03372). Kind of experiment: OT_ERa_GFPERaERE_0480: Odyssey Thera (OT) 8-hour HeLa Transcription Induction Assay for Estrogen Receptor (AID 2283381; active = hit-call score of the fitted dose curve at least 0.9, where 1 is the maximum; inactive = score below 0.9). The procedure, abridged:
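HeLa cells expressing GFP reporter under estrogen response element, imaged 8 h after dosing. GFP induction quantified by high-content fluorescence microscopy image analysis; gain of signal fitted versus DMSO.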

Experiment [9] has the same target. The experiment can be described thus: OT_ERa_GFPERaERE_0120: Odyssey Thera (OT) 2-hour HeLa Transcription Induction Assay for Estrogen Receptor (AID 2283382). The procedure, abridged: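 HeLa cells were dosed for 2 h, then GFP reporter induction was quantified by fluorescence microscopy with high-content image analysis. Gain of signal fitted against DMSO baseline.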

For experiment [10], the target named is Nuclear receptor subfamily 1 group I member 2 (Homo sapiens) (UniProt O75469). The experiment can be described thus: NVS_NR_hPXR: NovaScreen (NVS) Nuclear Receptor Binding Assay for human Pregnane X Receptor (PXR) (AID 2283365).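 Also: a drop in FRET signal versus DMSO baseline means the compound binds.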 The procedure, abridged: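 Cell-free binding assay with extracted human PXR protein, read by TR-FRET 2 h after dosing; loss of signal relative to DMSO baseline indicates binding. Primary screen at 25 uM in duplicate, actives retested in concentration series.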

In experiment [11] the target is Peroxisome proliferator-activated receptor gamma (Homo sapiens) (UniProt P37231). Kind of experiment: NVS_NR_hPPARg: NovaScreen (NVS) Nuclear Receptor Binding Assay for human Peroxisome Proliferator-activated Receptor gamma (PPARg) (AID 2283370). Put shortly: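 Cell-free binding to extracted PPARg protein, read by fluorescence polarization 2 h after dosing; loss of signal relative to DMSO baseline marks displacement. Primary screen in duplicate at 25 uM, actives retested in concentration series.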

The target in experiment [12] is Agonist Androgen Response Element (ARE), AR (gene 367) (UniProt P10275). Kind of experiment: OT_AR_ARELUC_AG_1440: Odyssey Thera (OT) 24-hour CHO-K1 Luciferase Assay for Agonist Androgen Response Element (ARE) (AID 2283379). The procedure, abridged:
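Seed CHO-K1 cells; dose compounds for 24 h; add D-luciferin plus ATP in PBS; read luminescence. Signal increase relative to vehicle defines agonist activity, with at least 3 replicate wells per sample.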

The target in experiment [13] is Estrogen receptor beta (Homo sapiens) (UniProt Q92731). Kind of experiment: OT_ER_ERbERb_1440: Odyssey Thera (OT) 24-hour HEK293T Protein-Complementation Assay for Estrogen Receptor-beta/-beta Homodimer (AID 2283380).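 Also: fluorescence gain from ER beta LBD homodimer complementation read by laser scanning cytometry; scored as signal increase over DMSO baseline for both agonists and antagonists.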 The procedure, abridged: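 HEK293T cells stably expressing human ER-beta LBD (aa 310-547) PCA homodimer pair, dosed 24 h; formaldehyde-fixed, Draq5-stained. Readout: increase in nuclear (agonist) or nuclear plus cytoplasmic (antagonist) fluorescence intensity versus DMSO, gain-of-signal fitting.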

Experiment [14] concerns the target Bile acid receptor (Homo sapiens) (UniProt Q96RI1). The experiment can be described thus: OT_FXR_FXRSRC1_0480: Odyssey Thera (OT) 8-hour HEK293T Protein-Complementation Assay for Farnesoid X receptor/SRC-1 Co-activator (AID 2283383). Put shortly:
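HEK293T protein-fragment complementation assay: FXR and SRC-1 coactivator are fused to reporter fragments, and their interaction restores a fluorescent reporter. Readout was taken 8 h after dosing, with gain of signal fit relative to DMSO.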

The target is the same in experiment [15]. Kind of experiment: OT_FXR_FXRSRC1_1440: Odyssey Thera (OT) 24-hour HEK293T Protein-Complementation Assay for Farnesoid X receptor/SRC-1 Co-activator (AID 2283384). Put shortly: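 HEK293T cells, 24 h after chemical dosing. FXR–SRC-1 coactivator interaction read as fluorescence from protein-fragment complementation of a split reporter. Gain of signal fitted against DMSO baseline.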

In experiment [16] the target is human Thyroid Receptor Alpha (TRa), THRA (gene 7067) (UniProt P10827). The experiment can be described thus: NVS_NR_hTRa_Antagonist: NovaScreen (NVS) Nuclear Receptor Binding Assay for human Thyroid Receptor Alpha Antagonism (TRa) (AID 2283362). Put shortly:
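Cell-free binding assay on extracted receptor protein, read 1 h after chemical dosing by AlphaLISA chemiluminescence; loss of signal relative to DMSO baseline marks antagonism. Primary screen ran in duplicate at 25 uM, with concentration series for actives.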

Experiment [17] has as its target mouse Estrogen Receptor alpha (Era), Esr1 (gene 13982) (UniProt P19785). Kind of experiment: NVS_NR_mERa: NovaScreen (NVS) Nuclear Receptor Binding Assay for mouse Estrogen Receptor alpha (Era) (AID 2283378).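 Also: hit means loss of bound radioligand signal relative to DMSO.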 The procedure, abridged:
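Cell-free radioligand binding with extracted mouse Era protein; competitive displacement of radiolabelled ligand, read by filter-based scintillation counting 18 hours after dosing. Loss of signal versus DMSO baseline taken as binding; single screening concentration 25 uM, actives followed in concentration series.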

Sequence of Agonist Androgen Response Element (ARE), AR (gene 367) (P10275 whole entry, looked up): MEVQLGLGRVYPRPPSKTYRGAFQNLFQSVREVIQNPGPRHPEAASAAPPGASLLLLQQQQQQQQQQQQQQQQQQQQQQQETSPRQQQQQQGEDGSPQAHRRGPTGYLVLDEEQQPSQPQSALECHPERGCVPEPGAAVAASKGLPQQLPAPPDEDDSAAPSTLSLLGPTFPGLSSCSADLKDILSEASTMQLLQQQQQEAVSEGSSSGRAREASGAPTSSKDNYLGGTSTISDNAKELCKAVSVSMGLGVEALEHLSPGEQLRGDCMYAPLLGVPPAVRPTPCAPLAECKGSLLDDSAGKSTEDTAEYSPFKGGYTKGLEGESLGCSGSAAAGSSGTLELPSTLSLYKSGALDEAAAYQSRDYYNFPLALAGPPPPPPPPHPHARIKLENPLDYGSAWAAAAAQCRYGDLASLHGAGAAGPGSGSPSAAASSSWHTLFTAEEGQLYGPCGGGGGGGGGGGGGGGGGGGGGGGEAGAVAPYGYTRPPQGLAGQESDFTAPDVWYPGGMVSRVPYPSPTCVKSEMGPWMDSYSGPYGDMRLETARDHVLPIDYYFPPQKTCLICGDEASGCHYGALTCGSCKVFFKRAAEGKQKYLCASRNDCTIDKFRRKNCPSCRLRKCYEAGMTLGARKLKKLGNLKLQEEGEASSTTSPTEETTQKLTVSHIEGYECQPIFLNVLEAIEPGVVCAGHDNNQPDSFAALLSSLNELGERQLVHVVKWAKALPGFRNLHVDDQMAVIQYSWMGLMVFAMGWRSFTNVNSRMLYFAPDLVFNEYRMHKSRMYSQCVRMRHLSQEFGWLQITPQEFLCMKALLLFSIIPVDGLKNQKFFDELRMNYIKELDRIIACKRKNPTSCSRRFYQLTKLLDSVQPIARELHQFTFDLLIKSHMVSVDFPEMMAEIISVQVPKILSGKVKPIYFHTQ
Sequence of Bile acid receptor (Homo sapiens) (Q96RI1 whole entry, looked up, the tested form may be a part): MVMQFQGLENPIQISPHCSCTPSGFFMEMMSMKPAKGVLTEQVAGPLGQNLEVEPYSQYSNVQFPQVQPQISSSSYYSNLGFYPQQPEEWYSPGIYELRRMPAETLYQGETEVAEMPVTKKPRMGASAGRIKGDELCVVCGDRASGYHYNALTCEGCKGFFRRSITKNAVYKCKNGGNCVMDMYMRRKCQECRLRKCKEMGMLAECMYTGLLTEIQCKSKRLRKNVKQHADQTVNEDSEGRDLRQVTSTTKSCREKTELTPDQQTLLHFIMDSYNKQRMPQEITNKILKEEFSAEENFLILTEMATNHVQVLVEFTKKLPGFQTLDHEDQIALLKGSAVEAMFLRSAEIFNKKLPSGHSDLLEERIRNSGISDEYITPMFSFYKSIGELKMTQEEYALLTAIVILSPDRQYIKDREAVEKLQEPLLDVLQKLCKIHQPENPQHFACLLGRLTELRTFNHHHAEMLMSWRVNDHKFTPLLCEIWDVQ
Sequence of human Norepinephrine Transporter (NET), SLC6A2 (gene 6530) (P23975 whole entry, looked up): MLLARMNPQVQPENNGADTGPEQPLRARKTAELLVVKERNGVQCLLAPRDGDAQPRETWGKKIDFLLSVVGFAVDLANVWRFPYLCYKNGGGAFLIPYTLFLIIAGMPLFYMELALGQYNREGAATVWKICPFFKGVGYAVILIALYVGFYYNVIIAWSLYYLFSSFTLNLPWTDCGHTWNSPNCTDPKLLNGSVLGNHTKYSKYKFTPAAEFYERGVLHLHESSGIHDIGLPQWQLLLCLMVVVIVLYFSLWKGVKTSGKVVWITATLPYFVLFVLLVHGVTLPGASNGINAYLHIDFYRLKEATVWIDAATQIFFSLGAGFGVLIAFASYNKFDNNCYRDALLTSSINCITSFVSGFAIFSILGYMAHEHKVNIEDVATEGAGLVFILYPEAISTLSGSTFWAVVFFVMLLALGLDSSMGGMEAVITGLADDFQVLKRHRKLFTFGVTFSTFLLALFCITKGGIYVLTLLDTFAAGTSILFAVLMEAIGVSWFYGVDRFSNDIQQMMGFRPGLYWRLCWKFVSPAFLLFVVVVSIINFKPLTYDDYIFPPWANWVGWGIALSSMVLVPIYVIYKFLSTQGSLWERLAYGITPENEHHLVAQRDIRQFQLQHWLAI
Sequence of human Dopamine Transporter (DAT), SLC6A3 (gene 6531) (Q01959 whole entry, looked up): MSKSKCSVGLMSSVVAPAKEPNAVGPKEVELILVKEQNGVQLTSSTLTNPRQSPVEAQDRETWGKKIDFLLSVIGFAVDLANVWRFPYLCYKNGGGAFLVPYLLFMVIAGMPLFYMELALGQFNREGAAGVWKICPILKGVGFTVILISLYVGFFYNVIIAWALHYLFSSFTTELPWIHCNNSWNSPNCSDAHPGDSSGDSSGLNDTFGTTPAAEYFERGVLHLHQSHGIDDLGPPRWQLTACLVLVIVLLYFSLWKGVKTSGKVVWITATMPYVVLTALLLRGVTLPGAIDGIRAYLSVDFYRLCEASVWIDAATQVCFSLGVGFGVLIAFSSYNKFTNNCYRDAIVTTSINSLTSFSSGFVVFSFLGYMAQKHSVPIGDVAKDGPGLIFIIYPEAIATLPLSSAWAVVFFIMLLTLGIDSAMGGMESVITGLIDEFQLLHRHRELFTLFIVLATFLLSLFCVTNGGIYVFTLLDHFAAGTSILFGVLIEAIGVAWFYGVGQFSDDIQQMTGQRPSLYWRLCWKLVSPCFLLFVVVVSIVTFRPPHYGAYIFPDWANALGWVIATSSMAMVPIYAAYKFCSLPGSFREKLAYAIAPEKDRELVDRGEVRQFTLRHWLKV
Sequence of Peroxisome proliferator-activated receptor gamma (Homo sapiens) (P37231 whole entry, looked up): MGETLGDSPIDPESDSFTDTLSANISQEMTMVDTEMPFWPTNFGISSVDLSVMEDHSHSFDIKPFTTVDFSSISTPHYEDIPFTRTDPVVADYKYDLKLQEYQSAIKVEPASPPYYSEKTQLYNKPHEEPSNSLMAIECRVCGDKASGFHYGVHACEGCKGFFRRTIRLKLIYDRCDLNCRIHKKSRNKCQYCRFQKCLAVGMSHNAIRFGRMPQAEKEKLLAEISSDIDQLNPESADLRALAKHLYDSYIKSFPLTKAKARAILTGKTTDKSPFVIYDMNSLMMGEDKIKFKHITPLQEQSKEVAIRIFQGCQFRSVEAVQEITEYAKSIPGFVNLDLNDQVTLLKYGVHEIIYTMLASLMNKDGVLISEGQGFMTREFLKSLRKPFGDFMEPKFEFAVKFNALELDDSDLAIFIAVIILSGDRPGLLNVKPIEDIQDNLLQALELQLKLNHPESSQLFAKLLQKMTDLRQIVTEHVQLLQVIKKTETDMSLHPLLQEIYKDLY
Sequence of mouse Estrogen Receptor alpha (Era), Esr1 (gene 13982) (P19785 whole entry, looked up): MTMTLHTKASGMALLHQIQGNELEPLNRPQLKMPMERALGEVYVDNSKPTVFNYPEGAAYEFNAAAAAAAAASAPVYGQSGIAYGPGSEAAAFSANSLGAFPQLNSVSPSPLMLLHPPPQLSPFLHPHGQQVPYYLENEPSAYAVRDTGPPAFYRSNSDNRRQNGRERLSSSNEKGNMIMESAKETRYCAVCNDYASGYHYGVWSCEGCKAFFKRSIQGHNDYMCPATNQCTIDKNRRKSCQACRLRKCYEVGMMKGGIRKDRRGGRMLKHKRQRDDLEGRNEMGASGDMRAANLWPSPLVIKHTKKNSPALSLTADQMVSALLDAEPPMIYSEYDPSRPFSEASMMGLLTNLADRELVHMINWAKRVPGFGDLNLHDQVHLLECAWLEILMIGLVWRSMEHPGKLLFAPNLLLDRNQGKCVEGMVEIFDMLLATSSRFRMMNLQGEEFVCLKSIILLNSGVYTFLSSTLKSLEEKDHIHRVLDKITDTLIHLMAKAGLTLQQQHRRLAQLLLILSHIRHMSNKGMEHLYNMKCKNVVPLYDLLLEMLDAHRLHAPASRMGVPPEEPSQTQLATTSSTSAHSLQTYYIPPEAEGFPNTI
Sequence of Estrogen receptor beta (Homo sapiens) (Q92731 whole entry, looked up, the tested form may be a part): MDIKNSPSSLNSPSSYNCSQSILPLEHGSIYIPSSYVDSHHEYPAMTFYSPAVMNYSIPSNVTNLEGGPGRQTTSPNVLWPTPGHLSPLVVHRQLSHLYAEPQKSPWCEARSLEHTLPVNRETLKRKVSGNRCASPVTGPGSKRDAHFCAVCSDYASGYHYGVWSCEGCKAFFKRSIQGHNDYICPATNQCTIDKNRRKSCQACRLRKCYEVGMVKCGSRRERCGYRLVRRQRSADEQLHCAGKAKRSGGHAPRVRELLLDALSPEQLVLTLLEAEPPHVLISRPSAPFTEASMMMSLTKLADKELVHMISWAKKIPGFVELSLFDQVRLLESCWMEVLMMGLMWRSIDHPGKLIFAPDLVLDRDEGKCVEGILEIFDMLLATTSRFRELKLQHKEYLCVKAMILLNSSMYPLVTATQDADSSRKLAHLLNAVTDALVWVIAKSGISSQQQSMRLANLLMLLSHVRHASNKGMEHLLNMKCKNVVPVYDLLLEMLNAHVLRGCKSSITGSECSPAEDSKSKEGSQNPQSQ
Sequence of Nuclear receptor subfamily 1 group I member 2 (Homo sapiens) (O75469 whole entry, looked up): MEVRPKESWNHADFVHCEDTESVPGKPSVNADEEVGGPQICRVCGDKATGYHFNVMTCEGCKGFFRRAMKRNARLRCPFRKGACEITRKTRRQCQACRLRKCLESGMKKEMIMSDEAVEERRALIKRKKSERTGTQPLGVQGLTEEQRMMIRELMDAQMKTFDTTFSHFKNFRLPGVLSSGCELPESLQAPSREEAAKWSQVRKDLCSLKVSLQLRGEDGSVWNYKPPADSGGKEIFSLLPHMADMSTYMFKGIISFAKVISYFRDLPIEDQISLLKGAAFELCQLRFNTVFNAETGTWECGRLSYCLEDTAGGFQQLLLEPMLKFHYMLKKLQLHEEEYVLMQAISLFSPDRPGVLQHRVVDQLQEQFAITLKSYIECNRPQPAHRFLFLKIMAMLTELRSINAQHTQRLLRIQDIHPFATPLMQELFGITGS

In the case of `CS(=O)(=O)c1ccc([C@@H](CC2CCCC2)C(=O)Nc2cnccn2)cc1Cl`, in experiment [1], the AC50 is 25 µM (active).
`CCC(=O)O`: in experiment [2], the AC50 was 0.202 µM (active).
Regarding `CC(C)(c1ccc(Oc2ccc(N)cc2)cc1)c1ccc(Oc2ccc(N)cc2)cc1`, the compound was called inactive in [3].
For the compound `N=C(N)c1ccc(OCCCCCOc2ccc(C(=N)N)cc2)cc1`, the AC50 in [4] is 2.07 µM (active); in experiment [6], 4.11 µM (active); in experiment [7], 0.725 µM (active). Besides, the call in [5], in experiment [8] and in experiment [9] was inactive.
`CCCCCCCCCC=CCC1CC(=O)OC1=O` (stereo unspecified): the result in experiment [10], in [13], in experiment [8], in experiment [9], in experiment [14] and in [15] was inactive. In addition, the AC50 is 25 µM (active) in [11] and 21.2 µM (active) in experiment [12].
For the compound `CCCCc1ccc2ccccc2c1S(=O)(=O)O`, the AC50 was 7.95 µM (active) in experiment [2], 4.06 µM (active) in [10] and 13.3 µM (active) in experiment [12]. Moreover, the call in [11], in experiment [13], in experiment [8], in [9] and in [14] was inactive.
Consider `O=C(O)c1cccc(C(=O)O)n1`, for which, in experiment [16], the concentration at half-maximal activity (AC50) is 28.1 µM (active). Besides, the outcome in experiment [13], in experiment [8] and in experiment [9] was inactive.
Turning to `C[C@]12CC[C@@H]3c4ccc(O)cc4CC[C@H]3[C@@H]1C[C@@H](O)[C@@H]2O`, the compound was classed as inactive in experiment [2]. The figures for the AC50 in experiment [4], in experiment [6] and in experiment [13] were 3.04 µM (active), 15.4 µM (active) and 0.03 µM (active), respectively.
Consider `CCCCCCCCCCCC`, for which the figures for the half-maximal activity concentration (AC50) in experiment [2], in experiment [10] and in [11] were 0.703 µM (active), 2.03 µM (active) and 0.401 µM (active), respectively. The outcome in experiment [11] was inactive.
For the compound `COC1=CC(=O)C[C@@H](C)[C@]12Oc1c(Cl)c(OC)cc(OC)c1C2=O`, the AC50 in [4] was 3.8 µM (active).
On to `Oc1cccc2c(O)cccc12`, for which the AC50 in experiment [6] was 25 µM (active). Moreover, the result in [7] was inactive.
With `CC(C)[C@@H]1CC[C@@H](C)C[C@H]1O`, the call in [11], in experiment [13] and in experiment [14] was inactive.
For `CCCCc1oc2ccccc2c1C(=O)c1cc(I)c(OCCN(CC)CC)c(I)c1`, the AC50 in experiment [4] was 17.8 µM (active); in experiment [14] it was 9.16 µM (active); in experiment [15] it was 8.87 µM (active). Further, the outcome in experiment [13], in [8] and in [9] was inactive.
On to `COc1cc([N+](=O)[O-])ccc1N`, for which the call in [12], in experiment [8], in experiment [9] and in experiment [14] was inactive. In addition, the figures for the AC50 in experiment [13] and in experiment [15] were 28.4 µM (active) and 28 µM (active), respectively.
On to `C=Cc1ccc(O)c(OC)c1`, for which, in experiment [7], the concentration at half-maximal activity (AC50) was 19.1 µM (active).
In the case of `C[C@]12CC[C@@H]3c4ccc(O)cc4CC[C@H]3[C@@H]1CC[C@@H]2OC(=O)CCC1CCCC1`, the concentration at half-maximal activity (AC50) in [17] is 0.0452 µM (active).
As to `NCCN`, the outcome in experiment [8] and in experiment [9] was inactive.
`CCCCCCCCCCCCCC[n+]1ccccc1`: in experiment [17], the call was inactive.
As for `C=CC(C)(CCC=C(C)C)OC(C)=O` (stereo unspecified), the result in experiment [11], in experiment [17], in experiment [8], in [9] and in [15] was inactive. In experiment [14], the half-maximal activity concentration (AC50) was 76 µM (active).
